Compounds without any hit were thinned out: in the full panel of roughly 83,000, 20% have a hit.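 Single-dose data. Exposure time 48 hours. Values below 10 considered active.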 Values without a mark were called inactive.

This assay deals with HL-60(TB) leukemia. The assay can be described thus: NCI-60 one-dose screen, 48 h (100 = growth as untreated, 0 = no growth, -100 = all killed). Particulars: 10 µM unless noted.
Consider `Cc1cc2nc3cc(C)c(N)cc3[n+](-c3ccccc3)c2cc1N`, for which the growth is 63.3%.

As for `N=c1c2c(-c3ccccc3)c(-c3ccccc3)n(Cc3ccccc3)c2ncn1CCCO`, the growth is 39%.

With `O=C(N/N=C/[C@H](O)[C@@H](O)[C@@H](O)[C@H](O)CO)c1ccc(NC(=O)c2cccnc2)cc1`, the growth is 101%.

These data come from PubChem BioAssay (NCI).
